Where “and” joins values, the source holds several entries; their conditions need not be identical. Equal values may be shown once. The campaign covered roughly 16,000 compounds. About 5,700 (36%) were called active. Inconclusive results (about 24%) are left out. The list shows a part of the results. Values without a mark were called inactive. Calls come from the whole dose curve; as a rule, active = well fitted curve in the direction sought with a large enough effect; inconclusive = small, poorly fitted or top-dose-only effect, or effect the other way; inactive = no such curve, though single readings can be large or run the other way.
The compounds below were run against Cytochrome P450 1A2 (Homo sapiens) (UniProt P05177) (assay: Cytochrome panel assay with activity outcomes). Details: recombinant CYP, pro-luciferin dealkylation, luminescence, p450-cyp1a2; series mostly up to 57.1 µM.
Cytochrome P450 1A2 (Homo sapiens), sequence (P05177 whole entry, looked up): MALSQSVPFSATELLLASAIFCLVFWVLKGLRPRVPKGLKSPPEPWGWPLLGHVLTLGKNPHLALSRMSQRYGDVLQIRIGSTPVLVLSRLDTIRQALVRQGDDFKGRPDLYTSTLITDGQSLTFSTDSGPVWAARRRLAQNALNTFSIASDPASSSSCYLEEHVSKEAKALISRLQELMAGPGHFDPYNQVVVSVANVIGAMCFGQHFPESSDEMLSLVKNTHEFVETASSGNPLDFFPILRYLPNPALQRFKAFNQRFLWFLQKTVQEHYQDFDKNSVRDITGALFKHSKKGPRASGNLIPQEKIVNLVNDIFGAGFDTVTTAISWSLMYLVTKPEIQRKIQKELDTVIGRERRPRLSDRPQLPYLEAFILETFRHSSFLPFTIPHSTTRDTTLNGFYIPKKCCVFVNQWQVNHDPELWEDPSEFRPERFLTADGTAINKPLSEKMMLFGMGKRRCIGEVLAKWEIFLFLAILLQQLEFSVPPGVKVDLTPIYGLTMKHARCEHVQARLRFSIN
% is set by controls: 0 for no effect and ±100 for the full control effect.

How did the AC50 turn out when `CC(=O)NCCNc1nc(-c2c(C)noc2C)nc2ccccc12` was run?
The AC50 was 1580 nM (active).

How did the AC50 turn out when `Cc1onc(-c2c(Cl)cccc2Cl)c1C(=O)Nc1ccc2c(c1)OCO2` was run?
The AC50 was 3160 nM (active).

How did the AC50 turn out when `CNc1nc(-c2ccoc2)nc2ccccc12` was run?
Its AC50 is 398 nM (active).

With `COc1cc(CNC2CCCC2)cc(Cl)c1OCc1ccccc1Cl` as the compound, how does the AC50 read?
Its AC50 is 708 nM (active).

Which AC50 does the source give for `COCCNc1ncnc2ccc(-c3cccc(OC)c3)cc12` here?
The AC50 was 794 nM (active).

How did the AC50 turn out when `Cc1ccccc1-n1nc2c(c1NC(=O)c1c(-c3ccccc3Cl)noc1C)CSC2` was run?
Its AC50 is “inactive”.

Which AC50 does the source give for `COc1ccc(-n2c(-c3ccccc3)nc(=S)c3c2CCCC3)cc1` here?
Its AC50 is “inactive”.

`CC(C)OC(=O)c1cc2ccccc2oc1=O` was tested. Which AC50 did it give?
Its AC50 is 447 nM (active).

With `CCN(c1ccccc1)S(=O)(=O)c1ccc(NC(=S)NC(=O)c2ccc(Br)o2)cc1` as the compound, how does the AC50 read?
Its AC50 is “inactive”.

Which AC50 does the source give for `COc1ccccc1CNc1ncnc2ccc(-c3ccc(N(C)C)cc3)cc12` here?
Its AC50 is 794 nM (active).

How did the AC50 turn out when `COc1ccc2c(c1OC)C(=O)N(C(C)C(=O)O)C2=O` (stereo not drawn) was run?
The AC50 was “inactive”.

Which AC50 does the source give for `Cc1ccccc1-c1cncnc1N(C)Cc1ccco1` here?
Its AC50 is 15800 nM (active).

With `Cc1ccc(CC(=O)N2CC(C)OC(C)C2)cc1` (stereo not drawn) as the compound, how does the AC50 read?
Its AC50 is “inactive”.

For `Cc1c(C(=O)NC2CCCc3ccccc32)oc2ccc(S(=O)(=O)N3CCOCC3)cc12` (stereo not drawn), which AC50 is on record?
The AC50 was “inactive”.

With `CCCCNc1nc(SC)nc2nc[nH]c12` as the compound, how does the AC50 read?
Its AC50 is 316 nM (active).

How did the activity, negative = inhibition turn out when `CCCn1cnc2c(SCC(=O)O)nc(N)nc21` was run?
Its activity, negative = inhibition is 1.5% [at 11.4 µM].

How did the AC50 turn out when `Cc1ccc(N(CCC#N)C(=O)CSc2ccc3c(c2)OCCO3)cc1` was run?
Its AC50 is 2000 nM (active).

For `COc1ccc(-c2cc(C3CCN(c4cc(Cl)nc(N)n4)CC3)[nH]n2)cc1`, which AC50 is on record?
The AC50 was 15800 nM (active).

How did the AC50 turn out when `CCOc1cccc(OCCCNCCCOC)c1` was run?
The AC50 was 8910 nM (active).

Which activity, negative = inhibition does the source give for `Nc1nc(N)c2nn(-c3ccc(C(=O)O)cc3)nc2n1` here?
Its activity, negative = inhibition is -13.4% [at 2.29 µM].

Which activity, negative = inhibition does the source give for `CC1(C)[C@@H]2CC[C@]1(C)[C@@H](OC(=O)CSC#N)C2` here?
The activity, negative = inhibition was -18.3% [at 2.29 µM].

With `CC(=O)N=c1sc(S(N)(=O)=O)nn1C` as the compound, how does the activity, negative = inhibition read?
Its activity, negative = inhibition is -3.09% [at 25.6 µM].

`O=C(C1CCN(S(=O)(=O)N2CCOCC2)CC1)N1CCN(Cc2ccccc2)CC1` was tested. Which AC50 did it give?
Its AC50 is “inactive”.

With `Cc1ccc(NS(=O)(=O)c2ccccc2Cl)c2c1CC(C)(C)O2` as the compound, how does the AC50 read?
The AC50 was 1260 nM (active).

For `CCOC(=O)c1ccc(N2C(=O)CC(Nc3ccc(CCO)cc3)C2=O)cc1` (stereo not drawn), which AC50 is on record?
Its AC50 is “inactive”.

`CN(Cc1ccco1)c1ncncc1-c1ccccc1Cl` was tested. Which AC50 did it give?
The AC50 was 25100 nM (active).

With `Cc1ccc(OCCCn2c(=O)sc3ccccc32)cc1` as the compound, how does the AC50 read?
The AC50 was “inactive”.

With `CCN1C(=O)N[C@@H](c2ccccc2)C1=O` as the compound, how does the activity, negative = inhibition read?
Its activity, negative = inhibition is -16.1% [at 25.6 µM].

For `CCc1c2c(nc3cccc(OC)c13)OC(CC)C2` (stereo not drawn), which AC50 is on record?
The AC50 was 2000 nM (active).

How did the AC50 turn out when `CCOc1ccccc1OCCOc1ccc(F)cc1` was run?
The AC50 was 2820 nM (active).

For `NC(N)=NC(N)=Nc1ccc(S(=O)(=O)O)cc1`, which activity, negative = inhibition is on record?
The activity, negative = inhibition was -8.09% [at 11.4 µM].

How did the AC50 turn out when `COc1ccc(NC(=O)N2CC[C@@]3(CCCN(C(=O)c4cc(C(F)(F)F)cc(C(F)(F)F)c4)C3)C2)cc1` was run?
The AC50 was “inactive”.

With `CCOC(=O)c1ccc(N)cc1` as the compound, how does the AC50 read?
The AC50 was 2000 nM (active).

With `c1ccc2cc(-c3csnn3)ccc2c1` as the compound, how does the AC50 read?
The AC50 was 112 nM (active).

With `COC(=O)C/C=C\[C@@H](C)[C@@H](/C=N\O[C@@H](C)c1cn([C@H]2COC[C@H]2O)nn1)NS(=O)(=O)c1ccc(C)cc1` as the compound, how does the activity, negative = inhibition read?
Its activity, negative = inhibition is -5.92% [at 11.4 µM].

`O=C(c1csnn1)N1CCC2(CC1)CN(C(c1ccccc1)c1ccccc1)C2` was tested. Which AC50 did it give?
The AC50 was “inactive”.

Which AC50 does the source give for `COc1ccc(-c2nc3cnc(N(C)C)nc3n(Cc3cccs3)c2=O)cc1` here?
The AC50 was 1580 nM (active).

`CCOc1ccc(NC(=O)N2CCC(c3ccc(C)cc3)C2)cc1` (stereo not drawn) was tested. Which AC50 did it give?
Its AC50 is “inactive”.

`C[C@@H](CCc1ccccc1)NC[C@H](O)c1ccc(O)c(C(N)=O)c1` was tested. Which AC50 did it give?
The AC50 was “inactive”.

How did the AC50 turn out when `CCc1ccc(NC(=S)N2CCN(c3cccc(C(F)(F)F)c3)CC2)cc1` was run?
Its AC50 is “inactive”.

With `CN(C)/C=N/c1ncc(C(=O)c2ccc3ccccc3c2)s1` as the compound, how does the AC50 read?
The AC50 was 2510 nM (active).

With `CC(=O)c1c(O)cc(=O)n(-c2ccccc2)c1-c1ccc(C)cc1` as the compound, how does the AC50 read?
The AC50 was “inactive”.

With `CS(=O)(=O)Nc1ccc(C(=O)N2CCN(c3ccccc3)CC2)cc1` as the compound, how does the AC50 read?
Its AC50 is “inactive”.

Which AC50 does the source give for `COc1ccccc1CNc1ncncc1-c1ccc(C(=O)N(C)C)cc1` here?
The AC50 was 12600 nM (active).

`CCN(CC)c1ccc(/C=C/c2nc3ccccc3s2)cc1` was tested. Which AC50 did it give?
Its AC50 is 2510 nM (active).

`CN1CCN(Cc2nc3cccc4c3c([n+]2[O-])-c2ccccc2-4)CC1` was tested. Which AC50 did it give?
The AC50 was 1260 nM (active).

With `CC(C)NNC(=O)c1ccncc1` as the compound, how does the AC50 read?
Its AC50 is “inactive”.

`CON(C)C(=O)c1nnc2c3ccccc3n(S(=O)(=O)c3ccc(C)cc3)c2n1` was tested. Which activity, negative = inhibition did it give?
Its activity, negative = inhibition is -0.532% [at 11.4 µM] and -0.966% [at 11.4 µM].
